Data from PubChem BioAssay (Tox21).
Records with an inconclusive call do not appear. Active and inactive are the calls of the source. Unless noted, calls follow the shape of the dose curve; as a rule, active = well fitted curve in the direction sought with a large enough effect in the repeat runs; inconclusive = weak or mixed curves; inactive = no such curve, though single readings can be large; an effect the other way counts as inactive or inconclusive.

Assays:
[1] = qHTS assay to identify small molecule antagonists of the peroxisome proliferator-activated receptor delta (PPARd) signaling pathway - cell viability counter screen (AID 743213); conditions: PPARd-bla HEK293H viability, CellTiter-Glo luminescence, 17 h; series mostly up to 62 µM; also: nearly all actives have a fitted effect of over 50% in size
Summary of the method: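 PPARd-bla HEK293H cells were treated with compounds plus agonist L165041 (300 nM final) for 17 h at 37 C. Viability was then read in the same wells by CellTiter-Glo luminescence after 30 min at room temperature.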

[2] = molecular target: Peroxisome proliferator-activated receptor delta (Homo sapiens) (UniProt Q03181); experiment: qHTS assay to identify small molecule antagonists of the peroxisome proliferator-activated receptor delta (PPARd) signaling pathway (AID 743215; active = well fitted inhibition curve with a large enough effect in the signal ratio in the repeat runs, not every such curve was filed as active; the % refers to the signal ratio;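 also: cells stimulated with agonist L165041 at 300 nM final during compound exposure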); conditions: HEK293H PPARd-UAS-bla, beta-lactamase FRET ratio, antagonist, 17 h; series mostly up to 62 µM
Chain of Peroxisome proliferator-activated receptor delta (Homo sapiens) (Q03181 whole entry, looked up): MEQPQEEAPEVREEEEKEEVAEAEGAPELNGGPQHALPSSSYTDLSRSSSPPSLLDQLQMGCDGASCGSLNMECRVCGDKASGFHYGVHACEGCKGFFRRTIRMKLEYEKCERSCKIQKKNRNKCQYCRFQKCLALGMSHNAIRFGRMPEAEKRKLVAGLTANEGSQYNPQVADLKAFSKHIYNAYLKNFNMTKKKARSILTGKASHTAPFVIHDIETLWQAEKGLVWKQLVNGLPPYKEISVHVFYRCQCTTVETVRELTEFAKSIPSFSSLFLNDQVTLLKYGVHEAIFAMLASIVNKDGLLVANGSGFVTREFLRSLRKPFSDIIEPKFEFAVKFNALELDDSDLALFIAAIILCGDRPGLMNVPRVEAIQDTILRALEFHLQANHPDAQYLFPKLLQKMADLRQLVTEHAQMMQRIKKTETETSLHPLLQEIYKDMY
Summary of the method: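 Inhibition of L165041-driven (300 nM final) PPARd signaling is scored in HEK293H UAS-bla cells. Exposure lasts 17 h at 37 C; beta-lactamase activity is then read by FRET substrate fluorescence after 2 h at room temperature.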

[3] = qHTS assay to identify small molecule agonists of the farnesoid-X-receptor (FXR) signaling pathway - cell viability counter screen (AID 743218); conditions: FXR-bla HEK293T viability, CellTiter-Glo luminescence, 16 h; series mostly up to 62.6 µM; also: nearly all actives have a fitted effect of over 45% in size
Summary of the method: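 Cytotoxicity counter-screen run in parallel, same wells: FXR-UAS-bla HEK 293T cells dosed 16 h at 37 C, viability read by CellTiter-Glo luminescence after 30 min at room temperature.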

[4] = molecular target: Vitamin D3 receptor (Homo sapiens) (UniProt P11473); experiment: qHTS assay to identify small molecule agonists of the vitamin D receptor (VDR) signaling pathway (AID 743222; calls by dose curve); conditions: HEK293T VDR-UAS-bla, beta-lactamase FRET ratio, 16 h; series mostly up to 63.5 µM
Chain of Vitamin D3 receptor (Homo sapiens) (P11473 whole entry, looked up): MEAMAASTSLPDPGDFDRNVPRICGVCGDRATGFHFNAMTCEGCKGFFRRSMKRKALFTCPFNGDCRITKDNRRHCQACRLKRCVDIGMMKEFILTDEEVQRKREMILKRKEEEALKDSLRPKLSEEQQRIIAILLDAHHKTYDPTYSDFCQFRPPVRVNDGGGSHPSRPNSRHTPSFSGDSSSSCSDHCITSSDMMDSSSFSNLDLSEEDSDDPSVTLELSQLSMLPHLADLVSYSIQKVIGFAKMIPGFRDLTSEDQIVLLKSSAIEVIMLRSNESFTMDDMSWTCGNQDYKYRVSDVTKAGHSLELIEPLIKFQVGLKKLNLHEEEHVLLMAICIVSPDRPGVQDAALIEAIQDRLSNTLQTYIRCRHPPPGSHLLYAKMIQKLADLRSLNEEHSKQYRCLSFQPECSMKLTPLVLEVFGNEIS
Summary of the method: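 Quantitative HTS agonist-mode screen: compounds in DMSO were pin-transferred onto VDR-bla cells and incubated 16 h at 37C, 5% CO2. Reporter activity was detected with LiveBLAzer B/G FRET substrate after 2 h at room temperature.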

[5] = qHTS assay to identify small molecule agonists of the vitamin D receptor (VDR) signaling pathway - cell viability counter screen (AID 743224); conditions: VDR-bla HEK293T viability, CellTiter-Glo luminescence, 16 h; series mostly up to 62.6 µM; also: nearly all actives have a fitted effect of over 50% in size
Summary of the method: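 Viability is measured in the same wells as the VDR-bla reporter assay: after 16 h compound treatment and 2 h substrate loading, CellTiter-Glo is added and luminescence read 30 min later.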

[6] = qHTS assay to identify small molecule antagonists of the farnesoid-X-receptor (FXR) signaling pathway - cell viability counter screen (AID 743221; active = well fitted cell-killing curve with a large enough effect in the repeat runs, not every such curve was filed as active; also: nearly all actives have a fitted effect of over 50% in size); conditions: FXR-bla HEK293T viability, CellTiter-Glo luminescence, 16 h; series mostly up to 62.6 µM
Summary of the method: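 Quantitative HTS of the Tox21 10K library run in parallel with the beta-lactamase reporter read. HEK 293T cells carrying a UAS-driven bla reporter got compound and 50 uM CDCA (final) for 16 h; ATP-based luminescence followed.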

[7] = molecular target: Vitamin D3 receptor (Homo sapiens) (UniProt P11473); experiment: qHTS assay to identify small molecule antagonists of the vitamin D receptor (VDR) signaling pathway (AID 743223; active = well fitted inhibition curve with a large enough effect in the signal ratio in the repeat runs, not every such curve was filed as active; the % refers to the signal ratio); conditions: VDR-UAS-bla HEK293T, beta-lactamase FRET ratio, 16 h; series mostly up to 61 µM
Summary of the method: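 Fluorescence from LiveBLAzer B/G FRET substrate, read after 2 h at room temperature, reflects beta-lactamase reporter activity in VDR-bla cells treated 16 h at 37C with compounds and agonist 1alpha,25-dihydroxyvitamin D3 (3 nM final).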

[8] = molecular target: Bile acid receptor (Homo sapiens) (UniProt Q96RI1); experiment: qHTS assay to identify small molecule antagonists of the farnesoid-X-receptor (FXR) signaling pathway (AID 743217; active = well fitted inhibition curve with a large enough effect in the signal ratio in the repeat runs, not every such curve was filed as active; the % refers to the signal ratio); conditions: HEK293T FXR-UAS-bla, beta-lactamase ratio, CDCA-stimulated, 16 h; series mostly up to 62.6 µM
Chain of Bile acid receptor (Homo sapiens) (Q96RI1 whole entry, looked up): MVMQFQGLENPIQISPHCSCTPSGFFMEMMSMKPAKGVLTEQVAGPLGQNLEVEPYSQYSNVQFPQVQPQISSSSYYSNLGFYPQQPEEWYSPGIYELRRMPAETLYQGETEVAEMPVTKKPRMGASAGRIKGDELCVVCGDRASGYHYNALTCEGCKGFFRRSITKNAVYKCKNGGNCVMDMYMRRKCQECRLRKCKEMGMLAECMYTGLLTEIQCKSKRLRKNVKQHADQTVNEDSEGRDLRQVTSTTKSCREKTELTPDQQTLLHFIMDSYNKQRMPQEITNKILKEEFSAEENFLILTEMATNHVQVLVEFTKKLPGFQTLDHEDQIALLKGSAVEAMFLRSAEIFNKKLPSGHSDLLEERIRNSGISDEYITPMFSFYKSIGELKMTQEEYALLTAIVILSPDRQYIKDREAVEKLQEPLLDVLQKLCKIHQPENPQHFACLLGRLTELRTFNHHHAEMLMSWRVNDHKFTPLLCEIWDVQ
Summary of the method: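 Antagonist mode against 50 uM (final) chenodeoxycholic acid stimulation in FXR-bla HEK 293T cells, 16 h at 37 °C. Inhibition detected as reduced beta-lactamase activity via LiveBLAzer B/G FRET fluorescence after 2 h at room temperature.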

[9] = molecular target: Bile acid receptor (Homo sapiens) (UniProt Q96RI1); experiment: qHTS assay to identify small molecule agonists of the farnesoid-X-receptor (FXR) signaling pathway (AID 743220; active = well fitted activation curve with a large enough effect in the signal ratio in the repeat runs, not every such curve was filed as active; the % refers to the signal ratio); conditions: HEK293T FXR-UAS-bla, beta-lactamase FRET ratio, 16 h; series mostly up to 62.6 µM
Summary of the method: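 Beta-lactamase reporter under UAS control in GeneBLAzer FXR HEK 293T cells (5000/well) measured with LiveBLAzer FRET substrate after 2 h at room temperature. Compound exposure lasted 16 h at 37C.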
% is scaled to controls: 0 for no effect and ±100 for the full control effect.

CC(C)(c1ccc(Oc2ccc3c(c2)C(=O)OC3=O)cc1)c1ccc(Oc2ccc3c(c2)C(=O)OC3=O)cc1
inactive: outcome [1] | outcome [2] | Potency [3] | outcome [4] | outcome [5]

C=C[Si](C)(C)O[Si](C)(C)C=C
inactive: outcome [1] | Potency [3] | outcome [6] | outcome [4] | outcome [7] | outcome [5]

O=CO
inactive: viability change, negative = cytotoxic [1] 11.9% [at 6.26 µM] | activity change, negative = inhibition [8] -0.433% [at 5.95 µM] | viability change, negative = cytotoxic [3] 0.465% [at 5.95 µM] | activation [9] -0.16% [at 5.95 µM] | activity change, negative = cytotoxicity [6] -2.88% [at 5.95 µM] | activation [4] -1.04% [at 6.01 µM] | activity change, negative = inhibition [7] 3.44% [at 6.95 µM] | activity change, negative = cytotoxicity [5] -15.6% [at 5.95 µM]

O=C(CN1CCN(Cc2ccc3c(c2)OCO3)CC1)N1c2ccccc2Sc2ccccc21
inactive: outcome [1] | Potency [3] | outcome [6] | outcome [4] | outcome [5]

C1CCN2C[C@@H]3C[C@@H](CN4CCCC[C@@H]34)[C@H]2C1
inactive: outcome [1] | outcome [2] | outcome [4] | outcome [7] | outcome [5]

COCCOCCOCCOC
inactive: outcome [1] | outcome [8] | Potency [3] | outcome [9] | outcome [6] | outcome [4] | outcome [7] | outcome [5]
